# Measured values published in PubChem BioAssay (NCATS).
# Records with an inconclusive call do not appear. Unmarked numbers belong to inactive results. Activity calls are given as the source filed them. The call rests on the fitted dose curve; in most records, active means well fitted cell-killing curve with a large enough effect; inconclusive means small, poorly fitted or top-dose-only effect, or effect the other way; inactive means no such curve, though single readings can be large or run the other way.
# Experiment: qHTS assay to identify small molecule inhibitors of chordoma cells - UCH-1 (AID 1259355); further: nearly all actives have a fitted effect of over 55% in size
# Settings: UCH-1 chordoma viability, CellTiter-Glo, 48 h, combination, with auranofin plus four topoisomerase inhibitors; series mostly up to 46.1 µM; activity, negative = inhibition: at the top concentration
# Source text: NIH Chemical Genomics Center [NCGC]
# Chordoma is a rare and slow growing tumor that can occur anywhere along the spine, from the base of the skull to the tailbone. Current treatment options for chordoma is surgery and radiation therapy for those who are not candidates for surgery. But chordomas tend to return in the same location or surrounding areas of the original tumor after surgery and/or radiation. Chemotherapy can slow down the progression of the tumor. As chordoma is slow growing, the general cytotoxic agents that kill fast growing cells are ineffective, and some patients have been reported to respond to molecularly targeted drugs.
# NCATS Pharmaceutical Collection (NPC) containing approximately 3000 clinically approved and investigational drugs were used to screen at 15 concentrations in a chordoma cell lines, UCH-1, to identify small molecule compounds that can inhibit chordoma cell growth.
# NCGC Assay Protocol Summary:
# Human chordoma cell line UCH-1 was dispensed at 800 per well in 4uL of culture medium into white solid bottom 1536-well plates (Corning Life Sciences, Corning, NY) using a Multidrop Combi (Thermo Scientific, Waltham, MA) dispenser. The assay plates were incubated at 37 C and 5% CO2 for an overnight, and then 23nL of compounds dissolved in DMSO and positive control were transferred using a Pintool station (Wako, San Diego, CA). Compound treatment was followed by the addition of 1uL of the combination compounds (1uM Auranofin, 500nM each of Camptothecin, Doxorubicin, Rubitecan, and Topotecan) and assay medium to each well of the assay plates using Flying Reagent Dispenser (FRD, Aurora Discovery, San Diego, CA). The assay plates were incubated at 37 C and 5% CO2 for 48hr. Then 5uL of CellTiter-Glo reagent (Promega Corporation, Madison, WI) was added to each well of the assay plates using FRD. After 30min incubation at room temperature, the luminescence signal was quantified using a ViewLux plate reader (PerkinElmer, Shelton, CT).
# On the % scale 0 is the no-effect control and ±100 the full control effect; potency means the concentration at half of the fitted maximal effect.
Structure (SMILES),"activity, negative = inhibition",Potency
O=C(N[C@H](CO)[C@H](O)c1ccc([N+](=O)[O-])cc1)C(Cl)Cl,-21.4%,
CC(C)C1CCC(C(=O)N[C@H](Cc2ccccc2)C(=O)O)CC1 (stereo not given in full),-6.05%,
CNC1CCCN(c2c(F)cc3c(=O)c(C(=O)O)cn(C4CC4)c3c2OC)C1 (stereo not given),1.3%,
NC(N)=NC(N)=NCCc1ccccc1,,inactive
CCn1cc(C(=O)O)c(=O)c2cc(F)c(N3CCNCC3)cc21,4.76% [at 20.6 µM],
CN(C)c1ccc(C(=C2C=CC(=[N+](C)C)C=C2)c2ccc(N(C)C)cc2)cc1,,22.4 µM (active)
O=C(O)c1cc(=O)[nH]c(=O)[nH]1,16.9%,
CCOC(=O)[C@H](CCc1ccccc1)N[C@H]1CS[C@H](c2cccs2)CN(CC(=O)O)C1=O,-2.11%,
C1CCC(C(CC2CCCCN2)C2CCCCC2)CC1 (stereo not given),,31.6 µM (active)
CC(C)(Sc1cc(C(C)(C)C)c(O)c(C(C)(C)C)c1)Sc1cc(C(C)(C)C)c(O)c(C(C)(C)C)c1,-0.981% [at 20.6 µM],
NS(=O)(=O)c1cc2c(cc1Cl)NC(C(Cl)Cl)NS2(=O)=O (stereo not given),-12.5% [at 20.6 µM],
Cc1ncc([N+](=O)[O-])n1CCO,-9.02%,
COc1ccc2cc3[n+](cc2c1OC)CCc1cc2c(cc1-3)OCO2,-5.34%,
CC(C)(C#N)c1cc(Cn2cncn2)cc(C(C)(C)C#N)c1,-1.43%,
CN1CCCC(n2nc(Cc3ccc(Cl)cc3)c3ccccc3c2=O)CC1 (stereo not given),-48.7%,
CC(C)(C)NC(=O)[C@H]1CC[C@H]2[C@@H]3CC[C@H]4NC(=O)C=C[C@]4(C)[C@H]3CC[C@]12C,-8.84% [at 20.6 µM],
O=c1oc2c(O)c(O)cc3c(=O)oc4c(O)c(O)cc1c4c23,-26.7%,
Nc1nc(N)nc(-c2cc(Cl)ccc2Cl)n1,0.455%,
Nc1nc(N)c2nc(CNc3ccc(C(=O)NC(CCC(=O)O)C(=O)O)cc3)cnc2n1 (stereo not given),-1.39%,
CO[C@@H]1[C@@H](OC(N)=O)[C@@H](O)[C@H](Oc2ccc3c(O)c(NC(=O)c4ccc(O)c(CC=C(C)C)c4)c(=O)oc3c2C)OC1(C)C,-22.9% [at 20.6 µM],

Structure (SMILES),"activity, negative = inhibition",Potency
CCc1c2c(nc3ccc(OC(=O)N4CCC(N5CCCCC5)CC4)cc13)-c1cc3c(c(=O)n1C2)COC(=O)[C@]3(O)CC,-28.9%,
CC(C)(C)C(=O)OCOP(=O)(COCCn1cnc2c(N)ncnc21)OCOC(=O)C(C)(C)C,13.3%,
C[C@@H](CN1CC(=O)NC(=O)C1)N1CC(=O)NC(=O)C1,-7.35%,
COc1ccc(-c2ccc3cc(C(=O)O)ccc3c2)cc1C12CC3CC(CC(C3)C1)C2,-13.4%,
C[C@@H]1CN(c2c(F)c(N)c3c(=O)c(C(=O)O)cn(C4CC4)c3c2F)C[C@H](C)N1,-19.6%,
O=S(=O)(c1cccc2cnccc12)N1CCCNCC1,-25.4%,
N[C@@H](C(=O)N[C@@H]1C(=O)N2C(C(=O)O)=C(Cl)CS[C@H]12)c1ccccc1,-29%,
CCN[C@H]1C[C@H](C)S(=O)(=O)c2sc(S(N)(=O)=O)cc21,0.0664%,
CN(C)CCc1c[nH]c2ccc(CS(=O)(=O)N3CCCC3)cc12,-14.7%,
C[C@@H]1C[C@H]2[C@@H]3CCC4=CC(=O)C=C[C@]4(C)[C@@]3(Cl)[C@@H](O)C[C@]2(C)[C@@]1(OC(=O)c1ccco1)C(=O)CCl,-13.8% [at 20.6 µM],
COc1cc([C@@H]2c3cc4c(cc3[C@H](O)[C@H]3COC(=O)[C@H]23)OCO4)cc(OC)c1OC,,0.0079 µM (active)
C#CCN[C@@H]1CCc2ccccc21,-1.19%,
COc1ncnc(NS(=O)(=O)c2ccc(N)cc2)c1OC,-21.8%,
O=C(O)c1cn(C2CC2)c2cc(N3CCNCC3)c(F)cc2c1=O,-4.08% [at 20.6 µM],
CCCc1cc(C(N)=S)ccn1,-23.9%,
NC(=O)N1c2ccccc2CC(=O)c2ccccc21,-7.32%,
O=P(O)(O)C(O)(Cc1cccnc1)P(=O)(O)O,-15.7%,
COC(c1ccccc1)(c1ccccc1)[C@H](Oc1nc(C)cc(C)n1)C(=O)O,2.81%,
Nc1nc(F)nc2c1ncn2[C@@H]1O[C@H](CO)[C@@H](O)[C@@H]1O,-19.9%,
Nc1[nH]c(=O)ncc1F,-5.64% [at 20.6 µM],
